# Sampled rows, rich in hits. Any-hit rate of the full collection: about 21%.
# Shiga toxin inh: blocks Shiga toxin action in Vero cells; Vero cells, Shiga toxin protein synthesis inhibition reporter; inhibition, % at 38.7 µM; actives 9.2% (n = 290,000); in the data active means inhibition mostly above about 28%, no sharp cut-off; inactive means mostly below about 43%; further: 0% is about no effect
# Pf growth 96h: inhibits malaria parasite growth, 96 h; actives 6.9% (n = 320,000); P. falciparum luciferase reporter growth, 96 h; Potency, µM (highest dose often 28.7 µM), inactives show at the top dose activity change, negative = inhibition, most hits filed as inhibitors; further: potency means the concentration at half of the fitted maximal effect; on the % scale 0 is the no-effect control and ±100 the full control effect
#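 Luminescence readout: decreased luciferase signal marks inhibited growth of reporter-expressing P. falciparum in infected red cells (2% hematocrit, 0.05% parasitemia final), exposed to compound two generations (96 h, 37 C, 5% CO2).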
# Pf growth 48h: inhibits P. falciparum growth in the first generation, 48 h | P. falciparum luciferase growth in erythrocytes, 48 h | Potency, µM (highest dose often 28.7 µM), for inactives: at the highest dose activity change, negative = inhibition, hits mostly inhibitors | actives 5.9% (n = 310,000) | AID 504832; further: potency means the concentration at half of the fitted maximal effect; on the % scale 0 is the no-effect control and ±100 the full control effect
#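 Compounds are pin-transferred into medium, infected erythrocytes (2% hematocrit, 0.1% parasitemia final) are added, and plates sit one parasite generation at 37 C in 5% CO2. Detection reagent is then added and luminescence measured.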
# Cycloheximide cs: affects cycloheximide protein synthesis inhibition readout, counter-screen | cell reporter, cycloheximide protein synthesis inhibition counterscreen | max response, % | actives 12% (n = 300,000) | AID 2314; in the data active means max response mostly above about 13%, no sharp cut-off; inactive means mostly below about 14%; further: read at 38.3 µM for the half of the compounds with a filed dose; 0% is about no effect
# HCV inh: HCV inhibition; Huh7.5.1 HCVcc-Cre infection, luciferase reporter, 44 h; actives 3.4% (n = 340,000); Potency, µM (top dose mostly 41.8 µM), without a hit: at the top dose activity change, negative = inhibition, most hits filed as inhibitors; further: potency means the concentration at half of the fitted maximal effect; on the % scale 0 is the no-effect control and ±100 the full control effect
#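 Cells seeded at 1,000/well and cultured 4 h, then compounds added followed by HCVcc-Cre virus (~0.5 moi). After 44 h further culture, luciferase substrate was added, plates held 15 min at room temperature, and luminescence read for 15 sec.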
# HCMV inh: human cytomegalovirus inhibition; actives 4.5% (n = 410,000); activity change, negative = inhibition, % at 57.5 µM; HFF cells, HCMV-luciferase reporter, 72 h; active compounds read low; in the data active means activity change below about -60%; inconclusive means no clear call, values can overlap the other calls; inactive means above about -39%; further: on the % scale 0 is the no-effect control and ±100 the full control effect
#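 HFF cells seeded 16 h at 37C, treated with compounds, infected with luciferase-reporter HCMV at MOI 1 PFU/cell; luciferase read at 72 h post infection, normalized to buffer-only and Salinomycin controls.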
# An asterisk follows results filed as active; i = inactive; u = inconclusive; x = no result given. Unless noted, the call rests on the fitted dose curve; in most records, active means well fitted inhibition curve with a large enough effect; inconclusive means small, poorly fitted or top-dose-only effect, or another doubt; inactive means no such curve, though single readings can be large or run the other way.
SMILES,Shiga toxin inh,Pf growth 96h,Pf growth 48h,Cycloheximide cs,HCV inh,HCMV inh
COc1ccc2c([N+](=O)[O-])c(C)[nH]c2c1,x,x,x,x,x,-15
O=C(c1ccc(CSc2nc3ccncc3[nH]2)cc1)N1CCCCCC1,39,-19%,-28%,18*,-29%,u
O=S1(=O)NC2c3ccccc3CC2O1 (stereo not drawn),-2,-27%,60%,4,1%,54
CC(=O)OC1CCC2(C)C(CCC3C4CC=C(C(C)=O)C4(C)OC(=O)CC32)C1 (stereo not drawn),x,x,x,x,x,-76*
CCOC(=O)N1CCC(N(C(=O)Nc2ccc(CC)cc2)C(C)CC)CC1 (stereo not drawn),47,i,-1%,14*,-7%,-24
CCOc1ccc(/C=C2\SC(=S)N(CCCC(=O)NCCCN3CCOCC3)C2=O)cc1,-20,-8%,u,-11,-16%,-95*
Cc1ncsc1C(=O)N1N=C2/C(=C/c3ccccc3)CCCC2C1c1ccccc1 (stereo not drawn),-13,u,u,2,u,56
Cc1cccc(-n2c(SCC(=O)Nc3ccc(C)c(C)c3)nc3n[nH]c(C)c3c2=N)c1,x,x,x,x,x,-28
COc1ccc(C(=O)N/N=C(\Cc2ncc[nH]2)c2ccccc2)cc1,13,u,3.3µM*,4,-20%,0
O=C1OCC2=C1C(c1ccc(F)cc1)c1cc3c(cc1N2)OCCO3 (stereo not drawn),-13,-9%,27%,-8,5%,-85*
COc1ccc(Cn2ccc3nc(C)c(C(=O)N4CCN(c5ccc(OC)cc5)CC4)cc3c2=O)cc1,x,x,x,x,x,-4
CC(Sc1ccccc1)C(=O)NN=C1CCCCCC1 (stereo not drawn),20,u,34%,11,20%,-9
COc1ccc2c(c1)cc1c(=O)n(CC(=O)NCCc3ccccc3)nc(C)n12,x,x,x,x,x,1
COc1ccc(/C=C/C(=O)c2ccc([N+](=O)[O-])o2)cc1OC,x,u,12µM*,x,5.6µM*,-104*
c1cncc(-c2nc3c(ccc4ccccc43)[nH]2)c1,77*,u,u,12*,u,28
O=c1[nH]c2ccccc2nc1/C=C/c1ccc(O)cc1,70*,0%,u,42*,u,u
Cc1cccc(OCC(=O)NCC(=O)N/N=C/c2cc(Br)cc(Br)c2O)c1,-7,0%,8%,3,u,-83*
CN(Cc1ccccc1)C(=O)c1ccc2c(c1)OCCO2,15,x,23%,11,-6%,42
O=C(COc1ccccc1)OCC(=O)N1CCCc2ccccc21,x,33%,7%,x,23%,-26
Oc1[nH]c(N=C2N=c3ccccc3=N2)c2ccccc12,60*,2.3µM*,-51%,35*,-26%,-97*
COc1ccccc1NC(=O)COn1nnc2ccc(S(=O)(=O)N3CCOCC3)cc21,46,-4%,-10%,6,u,-63*
Cc1cnc(NC(=O)c2cccs2)s1,67*,293%,206%,29*,5%,1
COc1ccc(C(=O)Nc2ccccc2-c2nc(-c3ccc(OC)cc3)no2)cc1,x,x,x,x,x,13
CC(C)CN(C(=O)c1ccco1)C1CCS(=O)(=O)C1 (stereo not drawn),x,-10%,2%,x,3%,-12
Cc1ccc(-c2nc3c4ccccc4n(CC(=O)N4CCN(c5ccc(F)cc5)CC4)c(=O)n3n2)cc1,x,x,x,x,x,23
SMILES,Shiga toxin inh,Pf growth 96h,Pf growth 48h,Cycloheximide cs,HCV inh,HCMV inh
COc1ccc(-n2c(-c3ccc(Br)cc3)c[n+]3c2CCc2ccccc2-3)cc1,1,0.47µM*,1.9µM*,14*,u,-100*
Cc1cccc(C)c1-n1nnnc1C1(C)CCC(=O)N1Cc1cccnc1 (stereo not drawn),x,x,x,x,x,-17
COc1nnc(-c2ccc(N3CCOCC3)c(NC(=O)c3ccco3)c2)c2ccccc12,-6,13%,7.4µM*,-2,u,u
C[C@@]12CCc3occc3[C@H]1CC[C@@]13C[C@@H](CC[C@H]12)[C@@](O)(CO)C3,-5,x,x,-9,x,x
COc1cn(-c2ccccc2)nc1C(=O)NCc1ccccc1,14,-10%,-16%,7,u,-24
COc1ccc(C(=O)N/N=C(\C)CC(=O)Nc2ccc(N(C)C)cc2)c(OC)c1,x,u,-25%,19,-16%,-17
O=C(NCC1CCCO1)c1ccc(COc2ccccc2)o1 (stereo not drawn),x,4%,15%,x,5%,-23
Cc1cccc(NC(=O)C2CCN(C(=O)[C@@H]3Cc4ccccc4CN3)CC2)c1,16,17%,13%,24,-14%,28
CN1CCN(C(=O)c2cnn3c(C(F)(F)F)cc(-c4cccs4)nc23)CC1,-9,u,-14%,-3,20%,2
COc1cc(OC)c(-c2nc(-c3ccncc3)no2)cc1OC,-7,28%,78%,9,-11%,-16
c1ccc(CN2C3=NCCCN3c3ccccc32)cc1,-8,52%,8.3µM*,-2,u,-15
O=C(Cn1cnc2c(oc3ccccc32)c1=O)NCCc1ccccc1,x,x,x,x,0%,38
Cc1ccc(S(=O)(=O)N2CCC(C(=O)NCC(C)(C)N3CCOCC3)CC2)c(C)c1,x,u,-9%,x,2%,-14
O=C(O)c1ccccc1C(=O)c1ccc(-c2ccccc2)cc1,92*,u,22%,44*,16%,29
COc1ccc(S(=O)(=O)N(CC(=O)NN=C2CCN(C)CC2)c2cc(Cl)ccc2OC)cc1OC,-3,146%,-19%,-7,2%,24
COc1ccc(CC(N)c2csc(NC(=O)c3cc(C(C)(C)C)nn3Cc3ccccc3)n2)cc1 (stereo not drawn),x,x,x,x,x,16
O=c1cc(CN2CCN(c3ccc(F)cc3)CC2)c2cc3c(cc2o1)CCCC3,15,-2%,-21%,-3,16%,-62*
Cc1ccc(CNc2ccc(N3C(=O)CCCC3=O)cc2[N+](=O)[O-])cc1,-8,-15%,6%,-2,10%,-5
COc1cccc(C(=O)NC2CCNCC2)c1,-9,u,-11%,-2,6%,-14
Cc1cc(=O)nc2c3ccccc3n(CC(=O)Nc3ccccc3Br)n12,-5,u,u,-1,u,19
Cc1nc(-c2ccccn2)nc(SCC(=O)N2CCOCC2)c1Cl,1,-10%,23%,-2,13%,61
CCCCn1c(=N)n(CC(O)COc2ccccc2)c2ccccc21 (stereo not drawn),-7,u,5.2µM*,-5,u,14
CCOC(=O)c1nnn2c1nc(N1CCOCC1)c1ccccc12,4,-14%,-7%,-1,-15%,17
Cc1ccc(C(=O)NCCSc2c(C)[nH]c3ccccc23)cc1[N+](=O)[O-],24,u,12%,9,11µM*,11
COc1cccc(-c2csc(N3CCN(CC(=O)Nc4ccc5c(c4)OCO5)CC3)n2)c1,-3,u,u,-4,u,-33
CC(C)(C)c1ccc(/C=N/NC(=S)NC2CCCCC2)cc1,47*,u,u,14,u,70
CN(/N=C/c1cc(Br)cc(Br)c1O)c1cccc(C(F)(F)F)n1,-3,u,4.1µM*,15,-15%,-65*
O=C(N/N=C/c1cccnc1)c1cc(Br)ccc1O,53*,5%,92%,26*,8%,30
Cc1ccc(C)c(S(=O)(=O)N(C)C2(C)CCS(=O)(=O)C2)c1 (stereo not drawn),x,40%,30%,x,6%,-11

# Screening data deposited in PubChem BioAssay by National Center for Advancing Translational Sciences (NCATS).
